Test results: PubChem BioAssay (EPA / NIEHS)
Results filed as inconclusive are left out. Activity calls are given as the source filed them. Rule for the calls: active = hit-call score of the fitted dose curve at least 0.9, where 1 is the maximum; inconclusive = response in the unintended direction; inactive = score below 0.9.

Tests used:
[1] = ATG_XTT_Cytotoxicity: Cytotoxicity Assessment in the Attagene TRANS-FACTORIAL HepG2 Assay (AID 2283584)
Outline: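 HepG2 human liver cells, transiently transfected with multiple GAL4-UAS reporter units, were dosed and read at 24 h by XTT as cell number. Loss of signal was fitted relative to DMSO negative control baseline.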

[2] = TOX21_p53_BLA_p2_viability: Viability Assessment in the Tox21 HCT-116 p53 Agonism Beta-lactamase Assay, Phase 2 (AID 2283591);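 note: compound exposure lasted 16 h at 37 °C; actives lower the ATP signal meaning cytotoxicity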
Outline: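 HCT-116 p53-bla cells (4000/well) rested 5 h at 37C, then received compounds in DMSO (217-fold dilution) for 16 h at 37C, 5% CO2. After the CCF4 read, CellTiter-Glo was added; ATP luminescence was read after 30 min at room temperature.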

[3] = target: Cellular tumor antigen p53 (Homo sapiens) (UniProt P04637); assay: TOX21_p53_BLA_p2_ratio: Tox21 HCT-116 p53 Agonism Beta-lactamase Assay, Ratio, Phase 2 (AID 2283592)
Outline: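 HCT116 cells carrying a p53-responsive beta-lactamase reporter were plated, incubated 5 h at 37C, then dosed with compounds in DMSO (217-fold dilution) for 16 h. CCF4-AM substrate was added for 2 h at room temperature; the 460/530 nm emission ratio gave gain-of-signal activity relative to DMSO.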

[4] = target: Cellular tumor antigen p53 (Homo sapiens) (UniProt P04637); assay: TOX21_p53_BLA_p3_ratio: Tox21 HCT-116 p53 Agonism Beta-lactamase Assay, Ratio, Phase 3 (AID 2283596)
Outline: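 HCT116 p53-bla cells (4000/well) given compound in DMSO (217-fold dilution) after 5 h, incubated 16 h at 37C. CCF4-AM substrate 2 h at room temperature; 460/530 nm emission ratio, gain fitted against DMSO.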

[5] = TOX21_p53_BLA_p4_viability: Viability Assessment in the Tox21 HCT-116 p53 Agonism Beta-lactamase Assay, Phase 4 (AID 2283597);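 note: hits lower the luminescence signal meaning cytotoxicity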
Outline: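 HCT116 p53-bla cells (4000/well) rested 5 h at 37C, then received compounds in DMSO (217-fold dilution) for 16 h at 37C, 5% CO2. CellTiter-Glo was added after the CCF4-AM read, and luminescence was read after 30 min at room temperature.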

[6] = target: Cellular tumor antigen p53 (Homo sapiens) (UniProt P04637); assay: TOX21_p53_BLA_p5_ratio: Tox21 HCT-116 p53 Agonism Beta-lactamase Assay, Ratio, Phase 5 (AID 2283599)
Outline: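 HCT-116 cells carrying a p53-inducible beta-lactamase reporter were seeded at 4000 cells/well and dosed after 5 h with compound in DMSO (217-fold dilution). After 16 h at 37C, CCF4-AM substrate was added for 2 h, and the 460/530 nm emission ratio was scored as gain-of-signal versus DMSO.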

[7] = target: Cellular tumor antigen p53 (Homo sapiens) (UniProt P04637); assay: TOX21_p53_BLA_p4_ratio: Tox21 HCT-116 p53 Agonism Beta-lactamase Assay, Ratio, Phase 4 (AID 2283601)
Outline: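 HCT116 cells carrying an inducible beta-lactamase reporter were plated at 4000 cells/well, rested 5 h, then exposed to compounds in DMSO (217-fold dilution) for 16 h at 37C. CCF4-AM substrate was loaded 2 h at room temperature; 460/530 nm emission ratio scored gain-of-signal versus DMSO.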

[8] = TOX21_p53_BLA_p3_viability: Viability Assessment in the Tox21 HCT-116 p53 Agonism Beta-lactamase Assay, Phase 3 (AID 2283593);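 note: cells exposed to compound for 16 h before reading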
Outline: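 HCT-116 cells (4000/well) rested 5 h at 37C, then got DMSO compounds by pin tool (217-fold dilution) for 16 h at 37C, 5% CO2. After the bla read, CellTiter-Glo was added and luminescence read at 30 min, room temperature.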

[9] = TOX21_p53_BLA_p5_viability: Viability Assessment in the Tox21 HCT-116 p53 Agonism Beta-lactamase Assay, Phase 5 (AID 2283600)
Outline: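 Cells were plated at 4000/well, rested 5 h at 37C, then given compounds in DMSO (217-fold dilution) for 16 h at 37C, 5% CO2. Following the CCF4-AM beta-lactamase read, CellTiter-Glo was added and luminescence was read after 30 min at room temperature.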

Measured: AC50

Cellular tumor antigen p53 (Homo sapiens), sequence (P04637 whole entry, looked up): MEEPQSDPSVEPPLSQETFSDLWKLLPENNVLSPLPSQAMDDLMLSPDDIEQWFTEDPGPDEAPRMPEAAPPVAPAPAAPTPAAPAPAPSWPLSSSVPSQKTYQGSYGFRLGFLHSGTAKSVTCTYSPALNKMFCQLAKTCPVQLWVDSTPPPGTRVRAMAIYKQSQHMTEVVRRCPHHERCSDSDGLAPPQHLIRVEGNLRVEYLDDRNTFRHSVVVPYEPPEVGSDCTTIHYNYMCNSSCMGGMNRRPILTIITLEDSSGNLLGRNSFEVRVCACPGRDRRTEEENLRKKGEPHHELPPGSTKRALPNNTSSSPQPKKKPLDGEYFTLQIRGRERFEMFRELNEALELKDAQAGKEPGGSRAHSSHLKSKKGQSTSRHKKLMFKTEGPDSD

O=[N+]([O-])c1c2ccccc2cc2ccccc12
not listed: [8] | [9]
inactive: all other assays above

Brc1ccc(Br)cc1
inactive: all assays above

O=C1C[C@@H]2OCC=C3CN4CC[C@]56c7ccccc7N1[C@H]5[C@H]2[C@H]3C[C@H]46
inactive: all assays above

CCOP(=S)(OCC)Oc1ccc(Cl)cc1Cl
not listed: [5] | [8] | [9]
inactive: all other assays above

Cc1cc(Cl)ccc1O
not listed: [3] | [8] | [9]
inactive: all other assays above

CCCCCCCCCCCCCCC(Br)C(=O)O (centres undefined)
active: [8] 41.4 µM | [4] 75.3 µM | [6] 70.6 µM | [9] 70.3 µM
inactive: [1] | [2] | [5] | [7]

O=C(O)c1cc(I)cc(I)c1I
not listed: [3] | [4] | [6]
inactive: all other assays above

C=CC(=O)NC(C)(C)CC(C)=O
inactive: [1] | [2] | [4] | [5] | [9]

Cc1cc(C(C)(C)c2ccc(O)c(C)c2)ccc1O
active: [3] 30.2 µM | [7] 41.9 µM
not listed: [8] | [9]
inactive: all other assays above

CCCCCCCCCCCCBr
not listed: [4] | [8] | [9]
inactive: all other assays above

Nc1nc(=S)[nH][nH]1
inactive: [1] | [2] | [3] | [6] | [9]
